Where “and” joins values, the source holds several entries; their conditions need not be identical. Equal values may be shown once. Inconclusive results are not listed. Some structures have more than one record in an assay (separate samples or runs), and their calls can disagree. Calls of active or inactive are those of the source. Rule for the calls, unless noted: active = hit-call score of the fitted dose curve at least 0.9, where 1 is the maximum; inactive = score below 0.9.

The record followed here is PubChem BioAssay (EPA / NIEHS).

Experiment [1] concerns the target Paired box protein Pax-6 (Homo sapiens) (UniProt P26367). The experiment is described as follows: ATG_Pax6_CIS: Attagene CIS-FACTORIAL HepG2 Assay for human Paired Box 6 (PAX6) (AID 2282956). Conditions: HepG2 CIS-FACTORIAL PAX6 reporter transcription, RNA readout; actives raise or lower the signal. The method, boiled down:
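HepG2 cells transiently transfected with cis-promoter-driven multiplexed reporter units sensing endogenous transcription factor activity; 24 h chemical exposure. Reporter mRNA quantified by RT-PCR, 6-FAM labelling, HpaI digestion and capillary electrophoresis; bidirectional fit versus DMSO baseline.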

Experiment [2] is described as follows: ATG_PXRE_CIS: Attagene CIS-FACTORIAL HepG2 Assay for human Pregnane X Receptor Element (PXRE) (AID 2282957). To be noted: HepG2 Attagene CIS-FACTORIAL PXRE reporter, mRNA; actives raise or lower the signal. The method, boiled down: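 Transfect HepG2 with MRTUs (cis promoter elements); dose chemical, incubate 24 h; isolate RNA, RT with oligo(dT), PCR, 6-FAM label, HpaI cut, CE. Gain/loss fit vs DMSO.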

The nature of experiment [3]: ATG_PPRE_CIS: Attagene CIS-FACTORIAL HepG2 Assay for human Peroxisome Proliferator-activated Response Element (PPRE) (AID 2282958). Conditions: HepG2 PPRE cis-element reporter, Attagene transcription factor profiling; actives raise or lower the signal. The method, boiled down:
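HepG2 cells are transiently transfected with multiplexed cis-promoter reporter units to report endogenous PPAR activity. After 24 h dosing, reporter mRNA is read by RT-PCR and capillary electrophoresis. Fitting is bidirectional against DMSO.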

Experiment [4] can be described thus: ATG_RORE_CIS: Attagene CIS-FACTORIAL HepG2 Assay for human RAR-related Orphan Receptor Element (RORE) (AID 2282959). To be noted: HepG2 Attagene cis-factorial RORE reporter, mRNA; actives raise or lower the signal. The method, boiled down:
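HepG2 cells carrying transiently transfected cis-regulated reporter units; RORE-driven reporter mRNA quantified 24 h post-dosing by RT-PCR, 6-FAM primer extension, HpaI digestion and capillary electrophoresis. Bidirectional fit versus DMSO.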

Experiment [5] is described as follows: ATG_Sox_CIS: Attagene CIS-FACTORIAL HepG2 Assay for human SRY-box transcription factor (SOX) (AID 2282960). Conditions: HepG2 Attagene cis-factorial SOX reporter, mRNA; actives raise or lower the signal. The method, boiled down: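 HepG2 cells transiently transfected with multiple cis-regulated reporter units, then dosed for 24 h. Reporter mRNA quantified by RT-PCR, fluorescent labelling, HpaI digestion and capillary electrophoresis; bidirectional fit versus DMSO.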

Experiment [6] concerns the target Transcription factor Sp1 (Homo sapiens) (UniProt P08047). The experiment is described as follows: ATG_Sp1_CIS: Attagene CIS-FACTORIAL HepG2 Assay for human Specificity Protein 1 (Sp1) (AID 2282961). To be noted: HepG2 Sp1 cis-reporter transcription, actives raise or lower the signal. The method, boiled down: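 HepG2 cells transiently transfected with multiplexed cis-regulated reporter constructs, chemical exposure 24 h. Reporter mRNA quantified by RT-PCR with capillary electrophoresis; bidirectional fit relative to DMSO.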

Experiment [7] can be described thus: ATG_SREBP_CIS: Attagene CIS-FACTORIAL HepG2 Assay for human Sterol Regulatory Element Binding (SREBP) (AID 2282962). To be noted: HepG2 Attagene cis-factorial SREBP reporter, mRNA; actives raise or lower the signal. The method, boiled down:
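HepG2 cells transiently transfected with multiplexed cis-promoter reporter units sensing endogenous transcription factors; reporter mRNA measured 24 h after dosing by RT-PCR, 6-FAM labeling, HpaI digestion and capillary electrophoresis. Bidirectional fit versus DMSO.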

For experiment [8], the target named is Signal transducer and activator of transcription 3 (Homo sapiens) (UniProt P40763). The experiment is described as follows: ATG_STAT3_CIS: Attagene CIS-FACTORIAL HepG2 Assay for human Signal Transducer and Activator of Transcription 3 (STAT3) (AID 2282963). To be noted: HepG2, Attagene cis-factorial STAT3 reporter transcription; actives raise or lower the signal. The method, boiled down:
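Endogenous STAT3-responsive cis-element activity was read in transiently transfected HepG2 cells after 24 h treatment. Reporter transcripts were quantified via RT-PCR and capillary electrophoresis, with DMSO as negative control and bidirectional curve fitting.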

Experiment [9] is described as follows: ATG_TA_CIS: Attagene CIS-FACTORIAL HepG2 Assay for human TA Basal Promoter (AID 2282964). Conditions: HepG2 Attagene CIS-factorial TA basal promoter reporter; actives raise or lower the signal. The method, boiled down:
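Fluorescence from labelled RT-PCR reporter fragments, separated by capillary electrophoresis, gives the signal. Cells: HepG2 transiently carrying multiple reporter units, 24 h chemical dosing. Gain or loss relative to DMSO.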

Experiment [10] can be described thus: ATG_TCF_b_cat_CIS: Attagene CIS-FACTORIAL HepG2 Assay for human T-Cell-Factor with beta-catenin (TCF/b-cat) (AID 2282965). To be noted: HepG2 TCF/beta-catenin cis-reporter transcription, actives raise or lower the signal. The method, boiled down: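 Endogenous TCF/LEF activity read as reporter transcript level via RT-PCR and capillary electrophoresis fluorescence in transfected HepG2, 24 h exposure; gain or loss of signal fitted against DMSO controls.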

Experiment [11] is described as follows: ATG_TAL_CIS: Attagene CIS-FACTORIAL HepG2 Assay for human TAL Basal Promoter (AID 2282966).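 Note: background control endpoint measuring basal TAL promoter reporter mRNA not a specific factor.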 Conditions: HepG2 Attagene cis-factorial TAL promoter reporter; actives raise or lower the signal. The method, boiled down: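 Fluorescence of labelled reporter cDNA fragments, resolved by capillary electrophoresis, gave the readout. Human HepG2 liver cells carried transiently transfected cis-element reporter units and were treated for 24 hours; activity was fitted bidirectionally against DMSO.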

Experiment [12] is described as follows: ATG_TGFb_CIS: Attagene CIS-FACTORIAL HepG2 Assay for human Transforming Growth Factor (TGF) (AID 2282967). Conditions: HepG2 Attagene CIS TGFb reporter, mRNA transcription; actives raise or lower the signal. The method, boiled down:
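Bidirectional fitting relative to DMSO gave the endpoint. Underlying data: reporter mRNA from HepG2 cells carrying transiently transfected cis-regulated reporter constructs, harvested 24 h after dosing and analyzed by RT-PCR and capillary electrophoresis.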

The nature of experiment [13]: ATG_VDRE_CIS: Attagene CIS-FACTORIAL HepG2 Assay for human Vitamin D Receptor Element (VDRE) (AID 2282968). Conditions: HepG2 VDRE cis-reporter transcription, actives raise or lower the signal. The method, boiled down:
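Reporter mRNA induction, quantified by capillary electrophoresis of fluorescently labelled RT-PCR products, was read 24 h after dosing HepG2 cells carrying transiently transfected cis-regulated reporter units; gain or loss relative to DMSO.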

The target of experiment [14] is Nuclear receptor subfamily 1 group I member 3 (Homo sapiens) (UniProt Q14994). The experiment is described as follows: ATG_CAR_TRANS: Attagene TRANS-FACTORIAL HepG2 Assay for human Constitutive Androstane Receptor (CAR) (AID 2282969; active = hit-call score of the fitted dose curve at least 0.9, where 1 is the maximum;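 note: activators raise reporter mRNA above DMSO so AC50 marks induction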). To be noted: HepG2 Attagene TRANS-FACTORIAL CAR reporter. The method, boiled down: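 Readout is reporter mRNA induction, quantified by fluorescent primer extension and capillary electrophoresis after RT-PCR. Cells were HepG2 transiently carrying chimeric NR-Gal4 constructs with GAL4-UAS reporters, treated for 24 h; activity scored upward from DMSO.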
Sequence of Nuclear receptor subfamily 1 group I member 3 (Homo sapiens) (Q14994 whole entry, looked up, the tested form may be a part): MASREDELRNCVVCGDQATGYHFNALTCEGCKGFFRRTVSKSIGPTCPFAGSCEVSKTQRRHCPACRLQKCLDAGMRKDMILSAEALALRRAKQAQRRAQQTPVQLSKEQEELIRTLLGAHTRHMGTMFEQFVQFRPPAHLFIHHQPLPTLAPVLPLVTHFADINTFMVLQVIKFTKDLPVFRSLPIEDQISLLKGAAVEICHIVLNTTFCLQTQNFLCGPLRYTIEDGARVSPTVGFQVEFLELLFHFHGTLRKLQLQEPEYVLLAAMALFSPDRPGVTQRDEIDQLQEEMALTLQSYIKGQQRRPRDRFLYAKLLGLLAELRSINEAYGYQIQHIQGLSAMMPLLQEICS

Experiment [15] concerns the target Estrogen receptor (Homo sapiens) (UniProt P03372). The experiment is described as follows: ATG_ERa_TRANS: Attagene TRANS-FACTORIAL HepG2 Assay for human Estrogen Receptor alpha (ERa) (AID 2282970; active = hit-call score of the fitted dose curve at least 0.9, where 1 is the maximum). Conditions: HepG2 Attagene TRANS ERa GAL4 reporter, mRNA. The method, boiled down:
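Human liver HepG2, transient transfection of multiple GAL4-UAS reporter units; TRANS format (exogenous NR-Gal4 chimera). 24 h dosing. Readout: reporter mRNA, RT-PCR, 6-FAM primer extension, HpaI digest, capillary electrophoresis. Positive direction vs DMSO.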

The target in experiment [16] is Steroid hormone receptor ERR1 (Homo sapiens) (UniProt P11474). The experiment is described as follows: ATG_ERRa_TRANS: Attagene TRANS-FACTORIAL HepG2 Assay for human Estrogen-Related Receptor alpha (ERRa) (AID 2282971; active = hit-call score of the fitted dose curve at least 0.9, where 1 is the maximum). Conditions: HepG2 Attagene TRANS reporter, ERRa transactivation. The method, boiled down:
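Reporter transcript induction was quantified by RT-PCR and capillary electrophoresis of FAM-labelled, HpaI-cut products after 24 h treatment of HepG2 cells carrying transiently transfected GAL4-UAS reporter units and an exogenous ERRa-Gal4 fusion; activity scored as increase over DMSO.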

Experiment [17] addresses X-box-binding protein 1 (Homo sapiens) (UniProt P17861). The experiment is described as follows: ATG_Xbp1_CIS: Attagene CIS-FACTORIAL HepG2 Assay for human X-box Binding Protein 1 (XBP1) (AID 2282972). To be noted: HepG2 XBP1 cis-element reporter, Attagene multiplex; actives raise or lower the signal. The method, boiled down: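 HepG2 cells transiently transfected with multiple cis-element reporter units report endogenous TF activity; 24 h exposure, then reporter mRNA measured by RT-PCR, 6-FAM labelling, HpaI digestion and capillary electrophoresis. Bidirectional fitting versus DMSO.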

Experiment [18] is described as follows: ATG_M_19_TRANS: Attagene TRANS-FACTORIAL HepG2 Assay for M19 Transcription Factor (Internal Marker) (AID 2282974; active = hit-call score of the fitted dose curve at least 0.9, where 1 is the maximum). To be noted: HepG2 Attagene TRANS-FACTORIAL M19 internal marker reporter. The method, boiled down: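 HepG2 transiently transfected with GAL4-UAS multiplex reporter constructs, exposed 24 h; reporter RNA quantified by RT-PCR, 6-FAM labeling, HpaI digestion and capillary electrophoresis; internal background marker fitted upward versus DMSO.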

Experiment [19] is described as follows: ATG_PBREM_CIS: Attagene CIS-FACTORIAL HepG2 Assay for human Phenobarbital-responsive Enhancer Module (PBREM) (AID 2282955). To be noted: HepG2 PBREM cis-reporter, Attagene multiplexed transcription; actives raise or lower the signal. The method, boiled down:
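HepG2 cells transiently transfected with multiple cis-regulated reporter units measure endogenous transcription factor activity; 24 h compound exposure. Reporter mRNA quantified by RT-PCR, fluorescent labelling, HpaI digestion and capillary electrophoresis; bidirectional fit versus DMSO.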

The target of experiment [20] is Androgen receptor (Homo sapiens) (UniProt P10275). The experiment is described as follows: ATG_AR_TRANS: Attagene TRANS-FACTORIAL HepG2 Assay for human Androgen Receptor (AR) (AID 2282973; active = hit-call score of the fitted dose curve at least 0.9, where 1 is the maximum). To be noted: HepG2 Attagene TRANS-FACTORIAL AR reporter transcription. The method, boiled down:
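Steps: transfect HepG2 with multiple GAL4-UAS reporter transcription units (TRANS format, exogenous NR-Gal4 protein); dose 24 h; isolate RNA, reverse-transcribe, PCR-amplify, FAM-label, HpaI-digest; resolve by capillary electrophoresis. Positive direction vs DMSO.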

Sequence of Signal transducer and activator of transcription 3 (Homo sapiens) (P40763 whole entry, looked up): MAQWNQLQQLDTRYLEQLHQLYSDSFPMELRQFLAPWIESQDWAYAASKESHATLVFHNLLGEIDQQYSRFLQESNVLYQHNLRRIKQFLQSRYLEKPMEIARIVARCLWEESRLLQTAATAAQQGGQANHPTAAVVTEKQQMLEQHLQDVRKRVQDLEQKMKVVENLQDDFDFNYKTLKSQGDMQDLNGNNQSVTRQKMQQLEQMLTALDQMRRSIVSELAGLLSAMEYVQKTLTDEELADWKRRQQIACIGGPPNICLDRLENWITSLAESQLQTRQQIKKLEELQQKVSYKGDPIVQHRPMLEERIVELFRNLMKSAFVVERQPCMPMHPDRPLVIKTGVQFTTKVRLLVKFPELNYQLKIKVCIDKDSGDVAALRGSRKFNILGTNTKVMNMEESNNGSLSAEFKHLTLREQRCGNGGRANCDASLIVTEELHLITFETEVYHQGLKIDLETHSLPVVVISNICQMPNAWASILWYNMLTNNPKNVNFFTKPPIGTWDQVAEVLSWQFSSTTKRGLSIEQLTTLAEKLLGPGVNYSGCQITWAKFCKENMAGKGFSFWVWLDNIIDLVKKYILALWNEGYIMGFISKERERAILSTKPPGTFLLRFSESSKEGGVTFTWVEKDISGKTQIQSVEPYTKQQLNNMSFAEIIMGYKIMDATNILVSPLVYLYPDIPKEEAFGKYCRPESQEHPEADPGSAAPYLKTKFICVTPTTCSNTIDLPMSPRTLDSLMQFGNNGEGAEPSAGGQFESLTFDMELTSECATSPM
Sequence of Transcription factor Sp1 (Homo sapiens) (P08047 whole entry, looked up): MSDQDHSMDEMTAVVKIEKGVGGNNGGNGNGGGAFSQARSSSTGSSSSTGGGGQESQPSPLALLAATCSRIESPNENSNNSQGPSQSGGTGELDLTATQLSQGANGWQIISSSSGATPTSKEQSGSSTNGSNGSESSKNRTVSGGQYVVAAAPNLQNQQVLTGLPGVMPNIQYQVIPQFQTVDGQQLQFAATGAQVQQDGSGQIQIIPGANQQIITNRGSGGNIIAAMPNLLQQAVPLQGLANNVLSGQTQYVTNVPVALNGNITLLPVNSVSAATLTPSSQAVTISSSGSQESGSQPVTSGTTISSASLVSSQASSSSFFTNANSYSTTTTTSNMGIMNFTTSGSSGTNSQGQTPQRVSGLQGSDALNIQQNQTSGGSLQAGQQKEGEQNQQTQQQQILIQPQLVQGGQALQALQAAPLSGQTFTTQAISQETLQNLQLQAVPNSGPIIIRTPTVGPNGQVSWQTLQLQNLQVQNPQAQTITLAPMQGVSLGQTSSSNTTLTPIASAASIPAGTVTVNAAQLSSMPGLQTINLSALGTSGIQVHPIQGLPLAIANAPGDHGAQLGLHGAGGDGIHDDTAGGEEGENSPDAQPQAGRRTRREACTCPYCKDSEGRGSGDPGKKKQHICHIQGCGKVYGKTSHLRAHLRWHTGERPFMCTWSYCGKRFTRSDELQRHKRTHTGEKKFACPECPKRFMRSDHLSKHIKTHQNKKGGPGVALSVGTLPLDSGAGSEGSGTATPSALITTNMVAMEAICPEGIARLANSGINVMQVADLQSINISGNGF
Sequence of X-box-binding protein 1 (Homo sapiens) (P17861 whole entry, looked up): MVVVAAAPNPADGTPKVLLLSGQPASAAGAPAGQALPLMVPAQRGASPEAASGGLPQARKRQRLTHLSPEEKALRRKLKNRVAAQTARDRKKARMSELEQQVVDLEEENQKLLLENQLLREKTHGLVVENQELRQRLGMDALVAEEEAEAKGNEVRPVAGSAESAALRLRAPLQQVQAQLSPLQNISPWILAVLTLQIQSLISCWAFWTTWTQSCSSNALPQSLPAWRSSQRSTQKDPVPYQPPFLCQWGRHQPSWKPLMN
Sequence of Estrogen receptor (Homo sapiens) (P03372 whole entry, looked up, the tested form may be a part): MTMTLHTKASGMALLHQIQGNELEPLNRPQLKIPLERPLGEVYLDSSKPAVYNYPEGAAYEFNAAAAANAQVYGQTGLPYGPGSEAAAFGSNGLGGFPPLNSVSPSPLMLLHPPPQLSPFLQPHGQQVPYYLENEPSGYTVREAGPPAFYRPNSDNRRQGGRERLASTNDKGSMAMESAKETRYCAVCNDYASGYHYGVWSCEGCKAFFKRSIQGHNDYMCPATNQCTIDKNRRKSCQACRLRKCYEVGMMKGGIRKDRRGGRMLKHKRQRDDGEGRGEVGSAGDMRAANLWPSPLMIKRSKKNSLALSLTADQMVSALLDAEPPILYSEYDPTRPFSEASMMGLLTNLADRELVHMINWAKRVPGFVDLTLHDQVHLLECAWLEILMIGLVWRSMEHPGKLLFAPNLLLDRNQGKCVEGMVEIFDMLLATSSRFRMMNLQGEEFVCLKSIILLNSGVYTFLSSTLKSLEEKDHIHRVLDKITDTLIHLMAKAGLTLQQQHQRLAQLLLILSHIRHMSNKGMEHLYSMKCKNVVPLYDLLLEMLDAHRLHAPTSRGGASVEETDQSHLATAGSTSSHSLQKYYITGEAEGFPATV
Sequence of Paired box protein Pax-6 (Homo sapiens) (P26367 whole entry, looked up): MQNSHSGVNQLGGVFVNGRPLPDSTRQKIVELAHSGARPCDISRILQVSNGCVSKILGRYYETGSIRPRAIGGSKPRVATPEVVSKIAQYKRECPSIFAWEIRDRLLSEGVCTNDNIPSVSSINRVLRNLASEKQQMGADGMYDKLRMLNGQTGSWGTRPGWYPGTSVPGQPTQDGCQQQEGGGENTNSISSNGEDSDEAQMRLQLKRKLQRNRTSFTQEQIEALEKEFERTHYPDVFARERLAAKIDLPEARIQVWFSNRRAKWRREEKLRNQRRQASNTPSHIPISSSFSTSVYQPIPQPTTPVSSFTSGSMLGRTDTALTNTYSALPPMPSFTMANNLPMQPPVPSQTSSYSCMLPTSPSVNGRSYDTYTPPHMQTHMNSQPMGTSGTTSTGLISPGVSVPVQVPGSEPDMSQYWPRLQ
Sequence of Androgen receptor (Homo sapiens) (P10275 whole entry, looked up, the tested form may be a part): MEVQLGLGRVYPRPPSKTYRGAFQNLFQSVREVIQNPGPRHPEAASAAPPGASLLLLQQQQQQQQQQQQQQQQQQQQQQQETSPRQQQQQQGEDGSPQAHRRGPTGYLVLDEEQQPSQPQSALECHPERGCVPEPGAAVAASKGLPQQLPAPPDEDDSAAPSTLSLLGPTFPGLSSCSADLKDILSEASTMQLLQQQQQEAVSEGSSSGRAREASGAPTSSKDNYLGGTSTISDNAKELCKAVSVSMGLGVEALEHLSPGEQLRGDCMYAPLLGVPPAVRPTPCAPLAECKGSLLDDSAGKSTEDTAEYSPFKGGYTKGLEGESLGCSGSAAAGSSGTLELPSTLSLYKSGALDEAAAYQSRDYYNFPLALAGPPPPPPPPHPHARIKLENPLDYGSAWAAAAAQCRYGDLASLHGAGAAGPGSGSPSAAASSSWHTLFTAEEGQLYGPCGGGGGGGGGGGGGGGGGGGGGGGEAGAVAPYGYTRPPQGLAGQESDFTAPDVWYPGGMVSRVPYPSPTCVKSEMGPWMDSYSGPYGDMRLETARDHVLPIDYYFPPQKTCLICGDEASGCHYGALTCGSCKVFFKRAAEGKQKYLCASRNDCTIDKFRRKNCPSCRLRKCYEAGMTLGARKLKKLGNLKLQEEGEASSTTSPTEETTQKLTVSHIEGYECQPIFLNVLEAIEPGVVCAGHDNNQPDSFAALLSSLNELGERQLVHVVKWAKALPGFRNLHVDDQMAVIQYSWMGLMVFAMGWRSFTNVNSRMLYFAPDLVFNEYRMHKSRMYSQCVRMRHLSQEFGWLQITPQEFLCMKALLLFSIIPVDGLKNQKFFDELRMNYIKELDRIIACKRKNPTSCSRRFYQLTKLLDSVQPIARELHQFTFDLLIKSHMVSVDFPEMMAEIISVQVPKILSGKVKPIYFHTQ
Sequence of Steroid hormone receptor ERR1 (Homo sapiens) (P11474 whole entry, looked up, the tested form may be a part): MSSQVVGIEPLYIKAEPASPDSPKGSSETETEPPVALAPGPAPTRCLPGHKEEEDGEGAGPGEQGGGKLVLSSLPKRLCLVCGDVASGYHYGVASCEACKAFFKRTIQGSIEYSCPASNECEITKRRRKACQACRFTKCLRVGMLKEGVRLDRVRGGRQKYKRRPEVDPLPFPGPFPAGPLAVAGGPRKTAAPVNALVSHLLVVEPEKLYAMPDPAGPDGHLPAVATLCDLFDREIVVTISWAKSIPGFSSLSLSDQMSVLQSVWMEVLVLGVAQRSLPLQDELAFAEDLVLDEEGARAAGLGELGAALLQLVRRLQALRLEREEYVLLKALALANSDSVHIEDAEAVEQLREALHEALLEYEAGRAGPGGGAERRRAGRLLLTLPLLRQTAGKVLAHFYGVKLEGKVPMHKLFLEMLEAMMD

On to `CC(C)Nc1ccc(Nc2ccccc2)cc1`, for which the compound was classed as inactive in [1], in [3], in experiment [4], in experiment [5], in experiment [6] and in experiment [7]. The compound was called inactive in experiment [8], in experiment [9], in experiment [10], in experiment [11], in experiment [12] and in experiment [14]. The compound was classed as inactive in [16], in experiment [17] and in experiment [18]. Also, the AC50 in experiment [2] was 1.97 µM (active); in [13] it was 3.68 µM (active); in [15], 8.77 µM (active).

For `CC(O)C#N` (stereo not drawn), the result in experiment [19], in experiment [1], in experiment [2], in [3], in experiment [4] and in experiment [6] was inactive. For the same compound, the call in [7], in [8], in experiment [9], in experiment [10], in experiment [11] and in [12] was inactive. Moreover, the compound was called inactive in [13], in [15], in experiment [17] and in [20].

Take `COC(=O)C(F)(F)C(F)(F)OC(F)(C(F)(F)F)C(F)(F)OC(F)=C(F)F` (stereo not drawn): the call in experiment [1], in [4], in experiment [5], in experiment [6], in [7] and in experiment [8] was inactive. Besides, the compound was classed as inactive in experiment [9], in experiment [10], in [11], in experiment [12], in [13] and in experiment [14]. For the same compound, the compound was called inactive in experiment [15], in [16], in experiment [17], in [20] and in experiment [18]. Further, the concentration at half-maximal activity (AC50) in [2] is 4.84 µM (active) and 15.2 µM (active) and 5.55 µM (active); in [3] it was 160 nM (active) and 436 nM (active) and 230 nM (active); in experiment [4], 0.451 µM (active); in experiment [10], 9.92 µM (active); in experiment [12], 87.4 µM (active); in [13], 18.3 µM (active). Moreover, the AC50 in experiment [15] was 30.3 µM (active) and 13.7 µM (active).

With `CC(=O)CCc1ccc2c(c1)OCO2`, the outcome in [19], in experiment [1], in [3], in experiment [4], in experiment [6] and in experiment [7] was inactive. For the same compound, the outcome in experiment [8], in [9], in experiment [10], in [11], in [12] and in experiment [14] was inactive. Moreover, the call in experiment [15] and in [17] was inactive. Besides, in [2], the AC50 was 27.9 µM (active).
